# Compound activity deposited in PubChem BioAssay by Corson Lab, School of Medicine, Indiana University.
# Shown is part of a subset that was picked to be rich in hits.
# FECH inh – inhibitors of human ferrochelatase, primary screen, biochemical, purified FECH, Ni-mesoporphyrin absorbance | Ni-mesoporphyrin absorbance 550 nm | actives 3.3% (n = 20,000) | Ferrochelatase, mitochondrial (Homo sapiens), P22830 | calls only at 10 µM (by protocol);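 active = enzyme reaction rate more than 3 SD below the solvent-only control wells on the same plate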;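 also: lower slope than DMSO wells means FECH inhibition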
# Target sequence (P22830 whole entry, looked up): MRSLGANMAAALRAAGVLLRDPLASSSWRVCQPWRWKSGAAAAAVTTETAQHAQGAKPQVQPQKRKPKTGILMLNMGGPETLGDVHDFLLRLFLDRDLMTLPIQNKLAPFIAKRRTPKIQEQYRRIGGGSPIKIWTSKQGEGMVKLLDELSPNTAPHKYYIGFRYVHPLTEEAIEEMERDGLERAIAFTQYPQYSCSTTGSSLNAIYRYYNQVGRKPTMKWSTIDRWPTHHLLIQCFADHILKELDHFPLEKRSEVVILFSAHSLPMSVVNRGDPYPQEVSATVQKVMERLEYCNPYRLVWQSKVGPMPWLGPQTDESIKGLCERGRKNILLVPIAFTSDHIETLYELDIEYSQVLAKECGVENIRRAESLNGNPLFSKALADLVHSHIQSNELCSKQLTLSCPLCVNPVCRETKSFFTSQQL
# An asterisk follows results filed as active; i = inactive; + = active, no number.
SMILES,FECH inh
Cc1cc(N2CCCC2)nc(Nc2ccc(NC(=O)c3cccc(I)c3)cc2)n1,i
CC(C)NC(=O)c1nc[nH]c1C(=O)NCC1CC1,i
COc1cc2c(cc1NS(=O)(=O)NCc1ccccc1)n(C)c(=O)n2C,i
CCc1c(C)nc2ncnn2c1Sc1ccc(NC(=O)NCc2ccccc2)cc1,+
COc1ccc(-c2noc(N3CCCC(C(=O)NCCc4ccc(S(N)(=O)=O)cc4)C3)n2)cc1 (configuration not stated),i
CCCc1c(C)nc2ncnn2c1Sc1ccc(NC(=O)c2ccccc2OCC)cc1,+
O=C1CCC(NCc2nncn2C2CCCCC2)CCN1Cc1ccccc1 (configuration not stated),i
COc1ccccc1CNC(=O)c1[nH]cnc1C(=O)NCc1ccc(C)o1,+
CCc1ccc(S(=O)(=O)NCCn2c(C(F)(F)F)nc3cccnc32)cc1,i
CCc1cc(Sc2ccc(NC(=O)Nc3ccc(Cl)cc3)cc2)n2ncnc2n1,+
Cc1nc(C(C)C)cc(N(C)Cc2ncccc2C)n1,+
Cc1ncc2c(=O)n(Cc3nc(-c4ccc(OC(C)C)cc4)oc3C)c(=O)n(C)c2n1,i
CCOc1ccc(N(Cc2nc3nc(C)cc(C)n3n2)C(=O)C(C)C)cc1,i
COCCc1noc(C(C)NC(=O)CC23CC4CC(CC(C4)C2)C3)n1 (configuration not stated),i
COc1ccc(CCNc2ncnc3oc4c(c23)CCCC4)c(OC)c1,i
CCCc1cc(Sc2ccc(NC(=O)c3ccc(C)cc3)cc2)n2ncnc2n1,i
Cc1ccccc1-n1cc(CN(C)C(=O)c2cn[nH]n2)cn1,i
CCOc1ccccc1CN(CC)C(=O)c1ccc2nccn2c1,i
CC(C)OCCCNC(=O)c1ccc(CN2C(=O)CCn3nc(-c4ccccc4)cc32)cc1,i
CC1CCCCN1Cc1cc(=O)n2[nH]c(-c3ccc(C(C)(C)C)cc3)nc2n1 (configuration not stated),i
CCc1c(C)nc2ncnn2c1Sc1ccc(NC(=O)NCc2ccc(C)cc2)cc1,+
Cc1ccccc1OCC(=O)Nc1ccc(C)c(OCc2cc(=O)n3cccc(C)c3n2)c1,+
CCCN(CCC)c1ncc(NS(=O)(=O)c2cc(C)cc(C)c2)cc1C(=O)O,+
CSc1cccc(Nc2c(-c3ccc4c(c3)CCCC4)c(=O)c2=O)c1,i
CCc1cc(CN(C)C2CCN(C(=O)c3ccccn3)CC2)on1,i
SMILES,FECH inh
Cc1nc2nc(-c3ccccc3)nn2c(Sc2ccccc2NC(=O)COc2ccc(Cl)cc2)c1C,+
COc1ccc(CC(=O)N(Cc2nc3nc(C)cc(C)n3n2)c2ccc(Cl)cc2)cc1,i
Cc1cc(C)n2nc(CN(C(=O)c3ccccc3)c3ccc(Cl)cc3)nc2n1,i
CCOc1ccc(N(Cc2nc3nc(C)cc(C)n3n2)C(=O)c2cccc(C)c2)cc1,i
CCC(NC(=O)C(=O)c1ccco1)c1cc(C)ccn1 (configuration not stated),i
CCCC(=O)Nc1nc2n(n1)C(c1ccccc1Cl)C=C(c1ccc(C)cc1)N2 (configuration not stated),i
Cc1cccc(N2CCN(c3ncc(NS(=O)(=O)c4ccccc4)cc3C(=O)O)CC2C)c1 (configuration not stated),i
CCN1C(SCC(=O)N2CCN(c3ccccc3)CC2)=NS(=O)(=O)c2ccccc21,+
O=C(Nc1nc2n(n1)C(c1ccc(F)cc1)C=C(c1ccc(Cl)cc1)N2)c1ccc(F)cc1 (configuration not stated),i
CC(C)(C)CNC(=O)c1[nH]cnc1C(=O)NCCc1c[nH]c2ccccc12,i
COc1ccc(NCc2cc(=O)n3[nH]c(-c4ccc(C(C)(C)C)cc4)nc3n2)cc1,i
NC(=O)[C@H](Cc1ccccc1)N1Cc2ncccc2C1=O,+
COc1ccc(CNc2nc3nc(CNc4ccccc4F)cc(=O)n3[nH]2)cc1,i
O=c1cc(CN2CCN(CCO)CC2)nc2nc(NCc3ccc(Cl)cc3)[nH]n12,i
O=c1cc(CN2CCc3ccccc3C2)nc2nc(NCc3ccc(Cl)cc3)[nH]n12,+
CN1C[C@@H]2CC[C@H](CC1=O)N2c1cc(N2CCOCC2)ncn1,i
CC(=O)CN(c1nc2nc(C)cc(C)n2n1)S(=O)(=O)c1ccc(C)cc1,i
COc1cccc(Nc2nc(NCc3ccccc3)nc3c2cnn3-c2ccccc2)c1,i
CC(=O)Nc1ccccc1NC(=O)CNC(c1ccco1)C(F)(F)F (configuration not stated),i
CCCc1c(C)nc2ncnn2c1Sc1ccc(NS(=O)(=O)c2cccc(Cl)c2)cc1,i
Cc1ccccc1OCC(=O)Nc1ccccc1Sc1c(C)c(C)nc2ncnn12,+
CN(Cc1ccc2nsnc2c1)C(=O)[C@H]1CCCC[C@H]1C(=O)NC(C)(C)C,i
COc1ccc(N2C(=O)CCS2(=O)=O)cc1S(=O)(=O)N1CCN(c2ccccc2F)CC1,i
Cn1ccn2ncc(C(=O)NCCc3ccccn3)c12,+
CNC(=O)c1ccc(CN2CCC=C(CNC(=O)N3CCCC3)C2)o1,i
SMILES,FECH inh
COc1ccc(CNc2nc3nc(CNc4ccc(C)cc4C)cc(=O)n3[nH]2)cc1,+
CSc1cccc(CNC(=O)Cc2csc(C(C)=O)c2)c1,i
O=C(NCCN1CCCCCC1)c1cccn1-c1nnc(N2CCCCC2)s1,i
Cc1ccc(OCCN(C)C(=O)c2ccc(Cn3nnnc3C)cc2)c(C)c1,i
COCCNC(=O)C1(C)Cn2c(cc3ccsc32)C(=O)N1c1ccc(NC(C)=O)cc1 (configuration not stated),i
Fc1ccc(-c2[nH]ncc2CN(Cc2ccccn2)CC2CCCO2)cc1 (configuration not stated),i
Cc1nc(NCC(c2ccccc2C)N(C)C)c2nc(C)oc2n1 (configuration not stated),i
CN1CC(=O)N(CC(=O)Nc2ccccc2)c2ccccc2C1=O,i
O=C(CN1C(=O)C2CCCCN2c2ccc(S(=O)(=O)N3CCCCC3)cc21)NC1CCCCC1 (configuration not stated),i
Cn1nc(C(=O)NCc2ccccc2)c2c1CCN(C(=O)C1CCC1)C2,+
Cc1ccc(CNS(=O)(=O)c2cc(-c3ccc(=O)[nH]n3)ccc2Cl)cc1,i
Cc1ccc(NCc2cc(=O)n3[nH]c(NCc4ccccc4)nc3n2)cc1,i
CCCC(=O)Nc1nc2n(n1)C(c1c(F)cccc1Cl)C=C(c1ccc(C)cc1)N2 (configuration not stated),i
CC(C)CCNC(=O)C1CCN(c2ccc(-c3ccccc3)nn2)CC1,i
Cc1ccccc1C(=O)NC(C)CC1=CCCN(CC(N)=O)C1 (configuration not stated),i
Fc1ccc(CN(Cc2ccncc2)Cc2cccn2-c2ncccn2)cc1,i
O=c1cc(CNc2cccc(Cl)c2)nc2nc(NCc3ccc(F)cc3)[nH]n12,i
NC(=O)C1(N2CCCCC2)CCN(c2ncnc3sc4c(c23)CCNC4)CC1,i
Cc1ccc(CN2CCN(CC(=O)Nc3ccc(Br)cc3)S2(=O)=O)cc1,i
Cc1ccc(CN2CCN(CC(=O)Nc3ccccc3F)S2(=O)=O)cc1,i
COc1ccccc1CNC(=O)c1nc[nH]c1C(=O)NCc1cccnc1,+
CCc1cc(Sc2ccc(NC(=O)c3ccccc3C)cc2)n2ncnc2n1,i
Cc1ccc(S(=O)(=O)N2CCC(CC(=O)N3CCN(c4ccccc4)CC3)CC2)cc1,i
O=C1CCC2(CCN1)CCN(C(=O)C/C=C/c1ccccc1)CC2,i
COc1ccccc1NC(=O)C1CCCN1S(=O)(=O)c1cc2c(cc1C)NC(=O)CO2 (configuration not stated),i
